Bioassay records deposited in PubChem by several laboratories.
INS promoter inh – inhibitors of insulin promoter-driven GFP, primary screen, imaging, TRM-6 cells (human fetal islet line), eGFP reporter, cell count; 130,000 tested, 0.9% active; AID 1273, 2008; inhibition, % at 2 µM; reporter expression induced with tamoxifen;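 active = inhibition above the mean plus 3 SD, with well images judged a real hit on visual review, cut at about 60% in these data, passing the limit was not always enough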
Insulin prom up – insulin promoter activators in MIN6 cells, imaging, high-content screening, mouse beta cells; MIN6 insulin promoter-GFP reporter; active compounds read high; z-score at 5 µM; 190,000 tested, 0.3% active; AID 1625, 2009;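 active = z-score above 3 at 5 µM with at least 500 cells counted in the well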
ROMK primary – ROMK potassium channel modulators, primary screen, cell-based, thallium flux, MLSMR library; B-score at 10 µM; Tet-inducible ROMK, thallium flux fluorescence; actives lie on both sides; ATP-sensitive inward rectifier potassium channel 1 (Homo sapiens), P48048; 130,000 tested, 2% active;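 active = signal ratio slope over the read window, or its plate-corrected B-score, at least 3 SD from the plate mean, either direction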;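 also: B-score of the F/F0 ratio slope over 7 to 12 s after thallium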
WT yeast gro inh – growth inhibition of WT strain, primary screen, mitochondrial fusion inhibitor project, WT and mutant strains, chemical genetic; AID 1362, 2008; mitochondrial fusion phenotypic screen; 190,000 tested, 2.1% active; inhibition, % at 10 µM; in the data active = inhibition above about 58%; tested in S. cerevisiae
Cl transport mod – KCC2 cotransporter modulators, thallium flux, primary screen, cell-based, HEK293 KCC2, FluoZin-2 fluorescence, MLSMR; Solute carrier family 12 member 5 (Homo sapiens), Q9H2X9; KCC2 cells, thallium flux FluoZin-2 fluorescence; B-score of Tl+ flux slope (higher = more flux/activation; lower = inhibition) at 10 µM; 190,000 tested, 2.2% active; AID 1456, 2008;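 active = thallium flux slope and its plate-corrected score both differing from the plate sample mean at a set confidence after two filtering rounds, in either direction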;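 also: slope of fluorescence scaled to starting intensity during 10 to 20 s after thallium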
Target sequence (Q9H2X9 whole entry, looked up): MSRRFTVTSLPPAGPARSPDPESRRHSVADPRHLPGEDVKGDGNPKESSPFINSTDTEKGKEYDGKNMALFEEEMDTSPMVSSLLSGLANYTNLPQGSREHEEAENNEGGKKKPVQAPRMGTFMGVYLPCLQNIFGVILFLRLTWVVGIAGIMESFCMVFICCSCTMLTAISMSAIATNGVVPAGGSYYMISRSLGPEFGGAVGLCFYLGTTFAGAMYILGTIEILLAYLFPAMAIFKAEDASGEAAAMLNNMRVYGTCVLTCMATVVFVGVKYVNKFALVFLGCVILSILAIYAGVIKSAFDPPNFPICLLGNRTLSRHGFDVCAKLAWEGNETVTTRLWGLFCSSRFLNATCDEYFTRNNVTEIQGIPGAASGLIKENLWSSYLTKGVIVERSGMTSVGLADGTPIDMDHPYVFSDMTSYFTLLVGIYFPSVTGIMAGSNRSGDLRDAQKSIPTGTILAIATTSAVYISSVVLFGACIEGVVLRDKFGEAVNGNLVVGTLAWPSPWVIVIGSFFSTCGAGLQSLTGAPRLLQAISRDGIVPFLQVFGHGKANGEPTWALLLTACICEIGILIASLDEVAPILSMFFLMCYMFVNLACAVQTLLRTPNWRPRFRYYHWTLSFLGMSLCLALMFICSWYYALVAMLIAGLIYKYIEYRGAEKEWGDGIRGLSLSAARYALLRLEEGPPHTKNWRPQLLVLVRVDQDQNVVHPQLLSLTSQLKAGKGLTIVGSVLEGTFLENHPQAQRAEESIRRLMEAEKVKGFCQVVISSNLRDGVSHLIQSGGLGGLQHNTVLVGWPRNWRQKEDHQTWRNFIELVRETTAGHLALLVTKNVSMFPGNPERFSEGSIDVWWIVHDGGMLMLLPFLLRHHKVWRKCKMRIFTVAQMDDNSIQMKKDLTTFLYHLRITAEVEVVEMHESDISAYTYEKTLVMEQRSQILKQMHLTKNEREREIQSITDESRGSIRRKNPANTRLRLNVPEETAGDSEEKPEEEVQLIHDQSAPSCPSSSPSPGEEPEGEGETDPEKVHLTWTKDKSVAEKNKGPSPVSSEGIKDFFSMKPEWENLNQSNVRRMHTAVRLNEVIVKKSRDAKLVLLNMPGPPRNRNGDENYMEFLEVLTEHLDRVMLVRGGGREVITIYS
L major viab – Leishmania major promastigote growth inhibition, primary screen; inhibition, % at 10 µM; 200,000 tested, 9% active; AID 1063, 2008; Leishmania major promastigotes, resazurin fluorescence viability; in the data active = inhibition above about 50%;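 also: promastigotes grown with compound for 44 hours at 28 °C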
The depositor's hits bear a star; / = no result shown. This is a sample that favours compounds with a hit; in the whole collection about 12% have one here.

SMILES	INS promoter inh	Insulin prom up	ROMK primary	WT yeast gro inh	Cl transport mod	L major viab
COc1ccc(NC(=S)Nc2ccccc2C(F)(F)F)cc1	-25.0	0.47	0.514	6.0	0.221	15.2
COC(=O)N/N=C\c1c(C)[nH]n(-c2ccccc2)c1=O	/	0.11	0.13	1.9	-1.29	1.2
CCN1C(=O)C(CC(=O)Nc2ccc(Cl)cc2)N(NC(=O)c2ccncc2)C1=S (centres undefined)	/	/	/	/	0.759	/
O=C(Cn1cc(C(=O)C2CC2)c2ccccc21)NCC1CCCO1 (centres undefined)	-168.8	-0.05	-0.314	-0.7	-0.978	-0.9
Cc1c(C(=O)NCCCN2CCOCC2)sc2nc(-c3ccc(F)cc3)cn12	16.9	/	/	11.2	-0.223	79.0*
O=C(COC(=O)c1ccc(O)cc1)Nc1ccccc1-c1ccccc1	-66.7	0.79	/	-10.7	0.19	56.7*
COC(=O)CNC(c1ccccc1)c1cc(Br)ccc1NC(=O)CCN1CCOCC1 (centres undefined)	-33.3	1.11	/	-3.9	-0.845	99.8*
O=C(c1ccccc1NS(=O)(=O)c1ccc(F)cc1)N1CCc2ccccc21	/	-0.16	0.886	19.2	0.0282	-7.8
COc1cccc(CN2CCC(N(CCc3ccccc3)Cc3ccccc3)CC2)c1OC	7.4	-0.27	-0.61	39.3	-0.246	99.2*
COc1ccc(/C=C/C(=O)CCC(=O)O)cc1	/	-0.39	0.194	-0.1	0.305	-0.8
CC(C(=O)NC1CCCC1)N1CCN(Cc2ccccc2)CC1 (centres undefined)	40.7	0.34	-0.446	18.4	1.15	72.5*
CCOc1ccc(-n2c(SCc3ccc(C(=O)OC)o3)nc3c(c2=O)SCC3)cc1	42.3	-1.4	0.00552	14.2	-0.0786	83.1*
O=C(Nc1ccccc1N1CCN(c2ccc(F)cc2)CC1)C12CC3CC(CC(C3)C1)C2	-1.9	/	-0.364	45.1	-1.26	99.6*
CCC(C)OC(=O)C1=C(C)OC23OC(N)=C(C#N)C12C(=O)c1ccccc13 (centres undefined)	-193.8	/	0.317	2.0	0.158	86.1*
COc1ccc(OC)c(NC(=O)C2=C(C)Nc3ncnn3C2c2cccs2)c1 (centres undefined)	/	0.02	/	-2.6	0.152	-0.2
Cc1nn(-c2ccc(C(=O)O)cc2)c(N)c1-c1ccccc1	30.0	0.56	0.477	-2.0	/	-6.9
CCOC(=O)C1CCCN(CC(=O)NC2CC2)C1 (centres undefined)	/	-0.17	/	3.5	/	/
O=C(c1cccs1)N(Cc1nc2sc3c(c2c(=O)[nH]1)CCCC3)C1CCCC1	20.0	-0.09	/	61.5*	-0.141	10.9
O=c1c2ccccc2c(C=NCCCN2CCOCC2)c(O)n1Cc1ccc2c(c1)OCO2	/	0.39	-0.368	-8.2	0.505	85.6*
C/C(=N\Nc1nc2ccccc2s1)c1ccc(Br)s1	/	-0.62	0.0762	94.3*	2	17.4
CCOCCCNC(=O)CCc1ccc(S(=O)(=O)Nc2ccc(C)cc2)cc1	-77.8	-0.36	-0.555	1.7	0.836	-4.8
Cc1cc(C)cc(NC(=O)N2CCCN(c3ncccc3[N+](=O)[O-])CC2)c1	/	-0.22	/	/	/	/
COc1cc(NC(=O)Cn2nc(C(F)(F)F)c(Br)c2C)cc([N+](=O)[O-])c1	-34.5	/	/	14.8	0.633	98.4*
S=c1[nH]nc(-c2cccs2)n1Cc1ccccc1	/	/	-0.669	-4.3	0.433	-2.2
O=S(=O)(CC(CN1CCCC1)N1CCCC1)c1ccc2ccccc2c1 (centres undefined)	42.9	0.68	/	4.0	-0.594	100.5*
SMILES	INS promoter inh	Insulin prom up	ROMK primary	WT yeast gro inh	Cl transport mod	L major viab
COC(=O)C1=C(C)NC(=S)N(C(C)=O)C1c1ccccc1 (centres undefined)	77.1*	/	-0.19	-11.9	0.76	-0.6
CCOc1ccc(S(=O)(=O)NCCCN2CCOCC2)c2ccccc12	-15.4	0.08	/	-18.0	-0.0126	85.3*
Oc1ccc(Cl)cc1-c1cc(-c2ccccc2)n[nH]1	/	-0.91	/	58.5*	0.699	16.8
O=C(C(Sc1ccccc1)c1ccccc1)N1CCN(c2ccccc2)CC1 (centres undefined)	-30.8	-0.91	0.0403	32.0	-1.8	24.4
Cc1ccc(NC(=S)N2CCCN(Cc3ccc(F)cc3)C2)c(C)c1	-33.3	-2.06	/	2.2	0.14	89.4*
CN(CCN1CCc2ccccc2C1)Cc1nc(-c2ccc3c(c2)OCO3)no1	/	-0.37	0.115	5.2	-1.32	9.2
S=C(NCc1ccccc1)N1CCN(c2cccc(Cl)c2)CC1	/	-0.92	-0.0375	70.5*	0.835	5.4
O=C(O)C1CCN(C(=O)c2ccccc2Cl)CC1	20.0	-0.42	1.89	-3.9	-0.103	-5.0
O=C(Nc1ccc2c(c1)OCO2)C(c1ccc(Cl)cc1)N1CCN(C(=O)c2ccco2)CC1 (centres undefined)	70.0	1.22	/	11.9	-0.565	50.4*
c1ccc(-c2cc(-c3nc4ccccc4[nH]3)c3ccccc3n2)cc1	22.2	0.04	0.762	60.1*	-1.03	26.1
Cc1cccc(NC(=O)c2cc(S(=O)(=O)c3ccccc3)ccc2Cl)c1	24.3	-0.2	0.143	32.5	-1.05	5.6
CCCCN(Cc1ccccc1)S(=O)(=O)c1ccc2c(c1)n(C)c(=O)c(=O)n2C	/	1.05	2.96	/	-0.51	/
COc1ccccc1-n1cnnc1SCC(=O)NCc1cccs1	-19.2	0.56	0.669	-4.0	/	-7.8
CCCSc1nc(C)cc(C)c1S(=O)(=O)c1ccccc1C	-7.1	/	/	5.3	/	94.5*
CC(O)[C@H](NC(=O)C1(c2ccccc2)CCN(C(=O)OC(C)(C)C)CC1)C(=O)O (some centres undefined)	/	-0.61	/	0.3	/	-3.9
CC(=O)Nc1nc(COc2ccccc2)cs1	-93.3	0.98	/	18.2	/	-6.2
CC(C)CCOc1cccc(OCC(=O)O)c1	13.5	0.71	0.241	-17.0	-0.0887	-3.4
CSCC[C@H](NC(=O)OC(C)(C)C)c1nnc(SCC=C(C)C)o1	-77.1	0.38	-1.12	-0.8	-0.0321	6.3
Cc1ccccc1NC(=S)N(Cc1ccco1)C(C)c1cccs1 (centres undefined)	-44.4	0.29	-0.125	31.8	0.228	42.5
Cc1nn(C2CCS(=O)(=O)C2)c(Cl)c1/C=C/C(=O)OCC(=O)c1cc(C)n(-c2ccc(F)cc2)c1C (centres undefined)	16.9	0.64	/	10.1	0.465	98.2*
O=C1CCC(=O)N1c1ccc(-c2nc3ccccc3s2)cc1	-15.8	0.48	0.951	7.4	0.411	-11.2
CCc1nnc(NC(=O)C2CCCN2S(=O)(=O)c2ccc(F)cc2)s1 (centres undefined)	-43.8	-0.15	-0.658	19.0	/	-0.6
O=C(CCc1ccc(S(=O)(=O)NCCc2ccccc2)cc1)Nc1ccc2c(c1)OCCO2	/	-0.64	/	-14.0	-3.05	2.1
